Source: PubChem BioAssay (National Center for Advancing Translational Sciences (NCATS))
Hits are enriched below; roughly 21% of the tested compounds scored in any of these assays.
TDP1 cell CPT = growth inhibition of DT40 Tdp1-/-;hTDP1 cells with camptothecin (screen for TDP1 inhibitors). chicken DT40 Tdp1-/-;hTDP1 cells + 20 nM CPT, ATP luminescence, 48 h. Potency, µM (doses to about 46.2 µM), for the others: top-dose activity change, negative = growth inhibition, most hits filed as inhibitors. hit rate 12% among 420,000. AID 686979; also: potency is read from the fitted curve at half-maximal effect; % is scaled to controls: 0 for no effect and ±100 for the full control effect; nearly all actives have a fitted effect of over 55% in size
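Chicken DT40 Tdp1-/- cells stably complemented with human TDP1 were seeded at 400 cells/well in medium containing 20 nM camptothecin, exposed to pin-transferred compounds, and grown at 37 °C for at least 48 hr. Viability was read as ATP luminescence.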
ClpP mod = qHTS Assay for Activators of ClpP; purified B. subtilis ClpP, FRET peptide cleavage, 20 min; Potency, µM (doses to about 57.5 µM), for the others: at the highest dose activity change, negative = active; hit rate 1.9% among 340,000; AID 651965, 2013; active = well fitted falling curve with a large enough effect; inconclusive = small, poorly fitted or top-dose-only effect; inactive = no such curve, though single readings can be large or run the other way; also: potency is read from the fitted curve at half-maximal effect; the source files actives as falling curves though it sought activators and does not explain the sign; nearly all actives have a fitted effect of over 65% in size
Target sequence (P80244 whole entry, looked up): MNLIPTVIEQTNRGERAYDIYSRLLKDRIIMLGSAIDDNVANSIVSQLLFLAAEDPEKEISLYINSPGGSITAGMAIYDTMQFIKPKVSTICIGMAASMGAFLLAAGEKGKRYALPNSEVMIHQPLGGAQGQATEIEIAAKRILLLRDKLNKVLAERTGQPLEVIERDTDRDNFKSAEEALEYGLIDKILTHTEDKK
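FRET quenching reversal measured ClpP activation: 10 microg/mL B. subtilis ClpP at pH 8 with the FRET-FV decapeptide, read at 430 nm after 320 nm excitation. The 20-min minus 0-min signal was scaled between DMSO/no-enzyme wells and ADEP (5.8 microM final).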
TDP1 cell noCPT = qHTS for Inhibitors of human tyrosyl-DNA phosphodiesterase 1 (TDP1): qHTS in cells in absence of CPT; DT40 Tdp1-/- hTDP1 cells, no CPT, ATP luminescence, 48 h; Potency, µM (top dose mostly 46.2 µM), for the others: at the highest dose activity change, negative = growth inhibition, hits mostly inhibitors; hit rate 15% among 420,000; AID 686978, 2013; also: potency is read from the fitted curve at half-maximal effect; % is scaled to controls: 0 for no effect and ±100 for the full control effect; nearly all actives have a fitted effect of over 55% in size
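No-CPT arm: Tdp1-/-;hTDP1 DT40 cells (400/well) plus compounds, incubated ≥48 hr at 37 °C. Readout CellTiter-Glo luminescence.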
IL1B secr inh = inhibitors of inflammasome signaling (IL-1 beta secretion). THP-1 LPS/ATP IL-1B secretion, AlphaLISA, 16 h; stronger effect = lower value. hit rate 4.7% among 360,000. activity change, % at 57.5 µM; in the data active = activity change below about -50%; inconclusive = mostly about -30% to -49%; also: % is scaled to controls: 0 for no effect and ±100 for the full control effect
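THP-1 cells pretreated 1 hr with compounds (up to 57.5 uM final), then stimulated with LPS (250 ng/mL final) plus ATP (1.25 mM final); secreted IL-1B measured by AlphaLISA after 16 hr, decreased signal indicating inhibition.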
DRD3 agonist = activates the human D3 dopamine receptor | P35462 | hit rate 0.58% among 410,000 | max activation, % | AID 652048 | D3R DiscoveRx beta-arrestin cells, luminescence, 90 min; in the data active = max activation above about 30%; also: 0% is about no effect
Target sequence (P35462 whole entry, looked up): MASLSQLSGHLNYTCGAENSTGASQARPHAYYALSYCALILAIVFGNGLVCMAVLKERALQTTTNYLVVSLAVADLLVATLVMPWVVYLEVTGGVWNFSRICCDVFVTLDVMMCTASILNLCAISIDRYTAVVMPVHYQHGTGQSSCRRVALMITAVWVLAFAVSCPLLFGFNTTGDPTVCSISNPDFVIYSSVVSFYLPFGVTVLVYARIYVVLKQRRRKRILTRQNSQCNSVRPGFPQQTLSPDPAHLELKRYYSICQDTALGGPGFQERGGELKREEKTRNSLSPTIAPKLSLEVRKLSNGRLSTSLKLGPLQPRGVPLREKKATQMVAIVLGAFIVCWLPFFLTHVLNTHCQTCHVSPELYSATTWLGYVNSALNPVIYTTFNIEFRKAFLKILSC
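Cells at 1500/well, incubated overnight, then treated with pinned compounds (dopamine as control) for 90 min at 37 degrees C. DiscoveRx reagent added for 30 - 60 minutes at room temperature; luminescence read.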
DRD3 antagonist = D3 dopamine receptor (human) antagonism. AID 652054. P35462. max response, negative = inhibition, %. D3R cells, DiscoveRx beta-arrestin luminescence, antagonist mode; stronger effect = lower value. hit rate 2.5% among 360,000; in the data active = max response below about -50%; inconclusive = no clear call, values can overlap the other calls; also: % is scaled to controls: 0 for no effect and ±100 for the full control effect
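Cells plated overnight at 1500 cells/well, then exposed to library compounds with dopamine controls for 90 minutes at 37 degrees C. DiscoveRx reagent added for 30–60 minutes at room temperature; luminescence read, quantitative HTS format.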
* hit, by the source's call; i = inactive; ? = inconclusive; nt = no result shown; [ ] = remark or other dose. Unless noted, calls follow the shape of the dose curve; as a rule, active = well fitted inhibition curve with a large enough effect; inconclusive = small, poorly fitted or top-dose-only effect; inactive = flat fitted curve, though single readings scatter.

SMILES | TDP1 cell CPT | ClpP mod | TDP1 cell noCPT | IL1B secr inh | DRD3 agonist | DRD3 antagonist
Brc1cccc(-c2cnn3c(-c4ccccc4)cc(-c4ccccc4)nc23)c1 | -16.9% | 0.2% | -8.9% | nt | 3.0 | nt
CC1(C)Cc2c(sc3nc(-c4cc5ccccc5o4)n(N)c(=O)c23)CO1 | ? | -7.9% | 20.6µM* | -3.6 | -15.4 | 41.1
Cc1nn(-c2ccccc2)nc1C(=O)c1c(C)[nH]n(-c2ccccc2)c1=O | 5.17µM* | nt | 3.66µM* | 20.5 | 18.4 | -1.2
CCC1CN(C(=O)Nc2cccc3c2CCCC3)c2cc(Cl)ccc2O1 (stereo unspecified) | ? | -2.6% | 20.6µM* | nt | 1.2 | nt
CCOC(=O)[C@]12CCC=C1N(CCC1=CCCCC1)C(=O)[C@H](CC(=O)N1CCSCC1)C2 | 18.4µM* | 0.4% | ? | 28.2 | 1.4 | -15.6
CCCCCCc1nc2nc(Cl)c(Cl)nc2[nH]1 | 18.4µM* | -12.7% | 8.2µM* | 10.6 | 4.1 | 12.1
CC(C)CC1C(=O)N(Cc2cn(Cc3ccco3)nn2)CCS(=O)(=O)N1Cc1ccc(-c2ccc(F)cc2)cc1 (stereo unspecified) | ? | -2.5% | 16.4µM* | -71.9* | 2.0 | 37.8
O=C(NCc1ccccc1CN1CCCC1)C1CCN(S(=O)(=O)c2ccc(F)c(F)c2)CC1 | -16.1% | -1.8% | -22.1% | -50.5* | 1.1 | 16.4
O=C(COc1cccnc1[N+](=O)[O-])N1CCN(S(=O)(=O)c2ccccc2)CC1 | 2.4% | 4.0% | -5.6% | 8.2 | -1.2 | -16.7
COc1ccc(Br)cc1CNC(=O)CCSCc1ccc(C)cc1 | -28.2% | -3.7% | ? | nt | 5.3 | nt
COc1ccccc1-c1n[nH]c(=S)o1 | -14.3% | ? | -6.1% | 34.0 | -11.4 | -81.6*
Cc1ccc(N2CCN(C(=O)c3cc4cc5ccc(C)cc5nc4s3)CC2C)cc1 (stereo unspecified) | 0.1% | -2.1% | -1.8% | nt | 6.9 | nt
C[C@H](CO)N1C[C@H](C)[C@@H](CN(C)C(=O)Nc2ccc3c(c2)OCO3)Oc2c(NC(=O)c3ccncc3)cccc2C1=O | 13.6% | -1.0% | 2.1% | -4.1 | -6.2 | 11.8
O=S(=O)(c1ccc2c(c1)OCCO2)N1CCC(c2nc3ccc(Cl)cc3[nH]2)CC1 | 8.2µM* | -3.9% | 11.6µM* | -71.6* | -5.3 | ?
COc1ccc(CNCCC(c2ccc(F)cc2)c2ccc(OC)cc2)cc1 (stereo unspecified) | 11.6µM* | 28.2µM* | 10.3µM* | nt | -13.2 | -18.3
Cn1nc(C(C)(C)C)cc1NC(=O)C1(C)CCN1C(=O)c1ccccc1CCc1ccccc1 (stereo unspecified) | 18.4µM* | 1.9% | ? | -5.3 | -11.4 | -25.1
Cc1cc(N2CCOCC2)nc2cc(O)ccc12 | 12.0% | 4.5% | -15.2% | -5.2 | 5.8 | -10.6
COCCCNC(=O)C[C@H]1C[C@H](C(=O)N2CCOCC2)[C@@]2(CCC3CCCC3)c3[nH]c4cc(CCC(=O)N(C)C)ccc4c3CCN2C1=O | 0.2% | -4.6% | -8.3% | 18.0 | 22.9 | -22.3
COc1cccc(NC(=O)CN2C(=O)COc3ccc(S(=O)(=O)N4CCCCCC4)cc32)c1 | ? | 1.3% | ? | -24.4 | -17.9 | -10.3
CCCS(=O)(=O)NC(=O)C1(C)CCCN(C(=O)c2ccc(OC)cc2OC)C1 (stereo unspecified) | -15.2% | -0.4% | -12.6% | 31.6 | 4.1 | 1.3
c1ccc(-c2ccc(-n3ccnc3)cc2)cc1 | 25.9µM* | -1.8% | ? | -24.4 | -14.8 | -20.2
CCn1c(N2CCN(S(=O)(=O)c3ccc(Cl)cc3)CC2)nc2ccccc21 | 14.6µM* | nt | 14.6µM* | -86.6* | 43.6* | 13.4
O=C1OCCC1Sc1nnc(-c2ccccc2Cl)n1Cc1ccccc1 (stereo unspecified) | -7.3% | 1.4% | -13.9% | 10.4 | 6.1 | ?
COc1ccccc1NC(=O)CSC1=Nc2ccccc2C2=NC(CC(=O)NCc3ccco3)C(=O)N12 (stereo unspecified) | ? | 2.1% | ? | nt | -18.4 | nt
CCC(C)N(C(=O)CSc1nnc(C)n1C)C1CCS(=O)(=O)C1 (stereo unspecified) | 14.4% | nt | -3.6% | -2.1 | 14.1 | 0.0
SMILES | TDP1 cell CPT | ClpP mod | TDP1 cell noCPT | IL1B secr inh | DRD3 agonist | DRD3 antagonist
COc1ccc(NC(=O)c2oc3c(c2C)-c2nn(Cc4ccccc4Cl)cc2CC3)cc1OC | 20.6µM* | -8.9% | 20.6µM* | nt | -3.0 | nt
COc1ccc(-c2nc3c4ccccc4n(CC(=O)Nc4cc(F)ccc4F)c(=O)n3n2)cc1 | -1.2% | -12.1% | -27.8% | nt | 0.7 | nt
CC1C(=O)N(Cc2cn(Cc3ccco3)nn2)CCS(=O)(=O)N1Cc1ccc(-c2cccnc2)cc1 (stereo unspecified) | ? | -2.2% | ? | ? | -8.2 | -11.5
Cc1ccc2oc(-c3cccc(NC(=O)C4CCCO4)c3)nc2c1 (stereo unspecified) | -22.0% | 28.2µM* | -21.1% | -23.4 | 7.2 | 8.3
O=c1c2ccccc2nc(/C=C/c2cccc(Br)c2)n1CCCO | ? | nt | 13µM* | -85.5* | -24.4 | 2.3
Cc1ccc(Nc2nc(Cl)nc3ncn(C)c23)c(C)c1 | -7.6% | -2.4% | -15.3% | -2.2 | -11.7 | 0.0
Nc1nc(Nc2ccccc2)nc(N2CCOCC2)c1[N+](=O)[O-] | -25.6% | 15.8µM* | 1.1% | -5.9 | 3.6 | -6.1
O=C(N/N=C/c1ccc(O)cc1)c1cc(-c2ccccc2)nc2ccccc12 | ? | 108.7% | ? | 25.7 | 4.5 | 23.9
CC(NC(=O)CSc1nc2c(c(C(F)(F)F)n1)CCc1ccccc1-2)c1ccccc1 (stereo unspecified) | ? | -10.8% | 23.1µM* | -16.2 | 1.9 | 12.8
Cc1ccc(S(=O)(=O)N2[C@@H](c3ccc(Cl)cc3)C(C(=O)O)=CC[C@H]2c2ccc(Cl)cc2)cc1 | ? | 0.2% | ? | 0.0 | -23.7 | -28.3
c1ccc(-c2cccc(N3CCC4(CCNCC4)CC3)c2)cc1 | 9.2µM* | nt | 8.2µM* | nt | nt | nt
COc1ccc(CCNC(=O)CSc2cc(=O)n(C)c3ccccc23)cc1OC | -12.7% | -0.9% | -12.4% | nt | -6.4 | nt
O=C(Nc1cccc(O)c1)c1cc2nc(-c3ccc(Br)cc3)cc(C(F)(F)F)n2n1 | -10.0% | -14.2% | -13.0% | nt | -4.7 | nt
CCOC(=O)C1CCN(C(=O)c2ccc(OCC(=O)Nc3ccc(OCC)cc3)c(OC)c2)CC1 | 20.6µM* | -1.4% | 16.4µM* | -23.2 | -2.3 | -9.5
O=C(c1ccc(-n2cccn2)cc1)N1CCN(c2ncccc2C(F)(F)F)CC1 | ? | 1.2% | ? | i | 2.3 | 2.3
CN(C)c1cc[n+](CC(=O)N2c3ccccc3Sc3ccccc32)cc1 | 2.06µM* | -1.9% | 2.91µM* | ? | -7.2 | 14.8
